36 compounds from PubChem BioAssay AID995 (National Center for Advancing Translational Sciences (NCATS), 2007) can be followed below.

Out of some 72,000 compounds screened, about 710 (0.99%) were called active. A call without a number means that no potency is given here. Not shown: some 7% with an inconclusive outcome. Calls follow the shape of the dose curve; as a rule, active = well fitted inhibition curve with a large enough effect; inconclusive = small, poorly fitted or top-dose-only effect; inactive = no such curve, though single readings can be large or run the other way. The sample as a whole holds a higher share of actives than the screen did.
Potency is read from the fitted curve at half-maximal effect.

This test can be described thus: qHTS Assay for Inhibitors of the ERK Signaling Pathway using a Homogeneous Screening Assay. Also: nearly all actives have a fitted effect of over 55% in size. Particulars: HEK293-V1b, vasopressin-stimulated pERK AlphaScreen; series mostly up to 57.5 µM. A digest of the protocol:
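V1b-HEK293 cells; cpd 30 min 37C; 25 nM vasopressin 5 min; lyse 10 min; AlphaScreen beads 5 hr RT. Normalized to DMSO basal and 25 nM vasopressin; AC50 by Hill fit.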
A general note: Quantitative high-throughput screening tests each substance at several concentrations.
`Cc1cnc(CNc2cc(-c3c(C)noc3C)ncn2)cn1`: the Potency entry is “inactive”. The same measure, in the same setting: the value for `Cn1c(=O)c(-c2ccccc2)nc2cnc(N3CCNCC3)nc21` was “inactive”; that for `Fc1cccc(/C=N\N=C/c2cccc(F)c2)c1` was “inactive”. With `S=c1c2[nH]cnc2ncn1CCSc1ncnc2nc[nH]c12`, the activity, negative = inhibition was -0.588% [at 11.5 µM] (inactive).

Turning to `CCCN(C/C=C\I)[C@@H]1CCc2cccc(O)c2C1`, the Potency result was “inactive”. Same read-out and setting: the value for `O=C(c1cnccn1)N1CCC2(CCCN(Cc3ccccc3)C2)CC1` was “inactive”; that for `Cc1ccccc1NC(=O)CNc1ccccc1N1CCCCC1` was “inactive”; that for `COc1ccc(OC)c(NC(=O)CSc2nc3cccnc3n2C)c1` was 20 µM (active). With `CC1(C)OC2CO[C@]3(COS(N)(=O)=O)OC(C)(C)OC3C2O1` (stereo partly specified), the Potency result was “inactive”.

Consider `COCc1[nH]nc2c1C(C1C=CCCC1)C(C#N)=C(N)O2` (stereo unspecified), for which the Potency result was “inactive”. `CC(C)=CCC/C(C)=C/CC/C(C)=C/CC/C(C)=C/CO`: the Potency result was “inactive”. Take `O=C(c1ccco1)N1CCN(c2cccc(Cl)c2)CC1`: the Potency entry was “inactive”. With `CN(C(=O)CN(CCO)CC(=O)N(C)C(C)(C)Cc1ccccc1)C(C)(C)Cc1ccccc1`, the Potency entry was “inactive”. Same read-out and setting: next, `O=C1c2ccccc2C(Nc2ccc3c(c2)OCCO3)N1Cc1ccco1` (stereo unspecified): 25.1 µM (active); `CCCOC(=O)c1[nH]c2c(c1C)C(=O)CC(c1cc(OC)c(OC)c(OC)c1)C2` (stereo unspecified): 25.1 µM (active); `O=C1NS(=O)(=O)c2ccccc21`: “inactive”.

Consider `Cc1nc2ccccc2c(=O)n1CCCn1ccnc1`, for which the Potency entry is “inactive”. The same measure, in the same setting: next, `Nc1nc2c(nc(Cl)n2C2OC(CO)C(O)C2O)c(=O)[nH]1` (stereo unspecified): “inactive”.

For the compound `Oc1cc(O)c2c(c1)OC(c1ccc(O)c(O)c1)C(O)C2` (stereo unspecified), the Potency result is “inactive”. Consider `O=c1c(CCc2ccccc2)nc2cnc(N3CCNCC3)nc2n1Cc1cccs1`, for which the Potency result was “inactive”.

With `COc1cccc(Cn2c(=O)cnc3cncnc32)c1`, the Potency entry was “inactive”. Consider `c1ccc(CCN2CCN=C2Cc2ccccc2)cc1`, for which the activity, negative = inhibition was 9.2% [at 11.5 µM] (inactive). With `Cc1ccc(S(=O)(=O)NC(=O)NN2C[C@H]3CCC[C@@H]3C2)cc1`, the Potency entry was “inactive”.

For the compound `CC1OC(OCC2OC(Oc3c(-c4ccc(O)c(O)c4)oc4cc(O)cc(O)c4c3=O)C(O)C(O)C2O)[C@@H](O)C(O)C1O` (stereo partly specified), the Potency result was “inactive”. `Cc1ccnc(N2CCC(C(=O)NC3CCCCCC3)CC2)n1`: the Potency result is “inactive”.

On to `COCCn1c(=O)c(CCc2ccccc2)nc2cnc(N3CCNCC3)nc21`, for which the Potency entry is “inactive”.

For the compound `Cc1ccnc(-n2sc3ccccc3c2=O)n1`, the Potency is 39.8 µM (active). In the case of `Cc1c(C)c2c(c(C)c1O)CC[C@@](C)(CN1CCN(c3cc(N4CCCC4)nc(N4CCCC4)n3)CC1)O2`, the Potency entry was “inactive”.

On to `CC(C)C1=CC2=CC[C@@H]3[C@](C)(CO)CCC[C@]3(C)C2CC1` (stereo partly specified), for which the Potency entry is “inactive”. For `CC1C(O)CC2C(C(=O)O)=CO[C@@H](O[C@H]3OC(CO)C(O)C(O)C3O)C21` (stereo partly specified), the Potency result was “inactive”. With `COC(=O)C1=C(C)NC(=O)NC1/C=C/c1ccccc1` (stereo unspecified), the Potency entry is “inactive”.

Regarding `FC(F)(F)c1ccc(CN2C[C@@H]3C(c4ccccc4)C4(c5ccccc5)CC3(C4)[C@H]2c2ccccc2)cc1` (stereo partly specified), the Potency entry was “inactive”. Turning to `COC(=O)[C@@H]1C[C@@]2(O)[C@H](O)[C@H](O)[C@H](O)C[C@H]2N1Cc1ccc(C)s1`, the Potency entry is “inactive”. On to `C=CCn1c(CSc2nc3ccccc3s2)nnc1SCC(=O)NCc1ccco1`, for which the Potency entry is “inactive”.

Turning to `O=C(NCCN1CCOCC1)c1c(F)c(F)c(F)c(F)c1F`, the Potency result was “inactive”. As to `O=C(CSc1nnc(-c2cccs2)n1Cc1ccco1)c1ccc2c(c1)OCO2`, the Potency is 31.6 µM (active).
